BoNT-A LC inh2: BoNT/A light chain protease inhibitors, primary screen, biochemical, flow cytometry, MLPCN library | Botulinum neurotoxin type A light chain protease (Clostridium botulinum A str. ATCC 3502) | multiplex microsphere protease substrate cleavage | inhibition, % at 10 µM | 0.17% of 360,000 active; also: plate controls were buffer without enzyme for full effect and enzyme alone for no effect
3CLpro inhibitor: SARS-CoV 3CLpro protease inhibitors, primary screen, biochemical, quenched FRET; Replicase polyprotein 1ab (Severe acute respiratory syndrome coronavirus), P0C6X7; recombinant SARS-CoV 3CLpro, quenched FRET peptide cleavage; inhibition, % at 6 µM; 0.14% of 290,000 active; AID 1706, 2009; in the data active = inhibition above about 12%
BoNT-F LC inh: BoNT/F light chain protease inhibitors, primary screen, biochemical, flow cytometry, MLPCN library; Multiplex microsphere protease cleavage assay; inhibition, % at 10 µM; 0.22% of 360,000 active; in the data active = inhibition above about 35%, passing the limit was not always enough; inconclusive = no clear call, values can overlap the other calls; also: plate controls were buffer without enzyme for full effect and enzyme alone for no effect
CCHFV vOTU inh: CCHFV vOTU protease inhibitors, primary screen, biochemical, Pep-AMC substrate, fluorescence | 0.55% of 370,000 active | Crimean-Congo hemorrhagic fever virus L polyprotein viral ovarian tumor (vOTU) protease … | AID 651958, 2012 | inhibition, % at 11.5 µM; in the data active = inhibition above about 30%; also: 0% = vehicle wells with enzyme and 100% = no enzyme wells
Autofluor counter: flagged as autofluorescent in microsphere protease counterscreen. compound autofluorescence counterscreen, microsphere flow cytometry; active compounds read high. fluorescence intensity (concentration not given with the values). 3.1% of 360,000 active. AID 624483; in the data active = fluorescence intensity above about 16000; inconclusive = no clear call, values can overlap the other calls
Anthrax LF prot: Bacillus anthracis LF protease inhibitors, primary screen, biochemical, multiplex microsphere, MLPCN library; Lethal factor (Bacillus anthracis), P15917; multiplex microsphere protease cleavage assay; inhibition, % at 10 µM; 0.12% of 360,000 active; AID 588501, 2011; also: plate controls were buffer without enzyme for full effect and enzyme alone for no effect
Target sequence (P15917 whole entry, looked up): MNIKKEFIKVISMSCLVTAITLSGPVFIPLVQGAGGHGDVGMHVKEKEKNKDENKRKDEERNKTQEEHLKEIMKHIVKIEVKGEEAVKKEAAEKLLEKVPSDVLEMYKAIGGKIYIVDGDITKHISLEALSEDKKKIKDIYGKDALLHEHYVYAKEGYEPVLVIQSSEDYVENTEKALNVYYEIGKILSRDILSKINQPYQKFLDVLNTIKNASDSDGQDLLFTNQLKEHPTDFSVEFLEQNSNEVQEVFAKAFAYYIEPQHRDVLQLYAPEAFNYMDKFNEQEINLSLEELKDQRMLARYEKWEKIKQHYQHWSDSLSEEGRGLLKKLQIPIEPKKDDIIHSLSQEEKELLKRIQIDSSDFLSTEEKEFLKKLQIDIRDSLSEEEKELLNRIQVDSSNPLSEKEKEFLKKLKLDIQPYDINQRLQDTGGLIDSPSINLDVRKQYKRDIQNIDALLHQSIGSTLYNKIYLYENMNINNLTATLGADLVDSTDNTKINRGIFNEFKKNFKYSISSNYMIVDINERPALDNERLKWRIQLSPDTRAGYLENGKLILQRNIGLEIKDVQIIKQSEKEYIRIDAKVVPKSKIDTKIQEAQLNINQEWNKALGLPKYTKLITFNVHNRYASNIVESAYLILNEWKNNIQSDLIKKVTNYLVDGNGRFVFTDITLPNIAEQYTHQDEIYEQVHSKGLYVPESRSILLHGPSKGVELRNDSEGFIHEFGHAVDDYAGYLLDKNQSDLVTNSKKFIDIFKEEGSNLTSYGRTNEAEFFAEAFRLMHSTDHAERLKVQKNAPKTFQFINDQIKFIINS
* = called active by the depositor; ? = inconclusive; . = no result given. Compounds with a hit are over-represented: about 3.9% of the library has one in this group of screens. Rule as the data show it, unless noted: active = inhibition above about 30%; inconclusive = no clear call, values can overlap the other calls; inactive = below that.

SMILES	BoNT-A LC inh2	3CLpro inhibitor	BoNT-F LC inh	CCHFV vOTU inh	Autofluor counter	Anthrax LF prot
Cc1ccc(-n2c(O)c(C=Nc3ccc4c(c3)OCO4)c3ccccc3c2=O)cc1C	1	-2	-4	-19	22790*	-5
COC(=O)[C@H](CC(C)C)N(Cc1cn(Cc2ccc(C)cc2)nn1)S(=O)(=O)c1ccccc1Br	.	.	.	13	.	.
O=C(CSc1nc2ccccc2c(=O)n1CC1CCCO1)NCc1ccccc1 (stereo unspecified)	-1	-2	-10	-5	2837	-5
Cc1nc(NC(C)C(=O)O)c2nc(C)oc2n1 (stereo unspecified)	2	-2	3	-8	21393*	-1
NC(=O)[C@@H]1CCCN1C(=O)[C@H]1O[C@@H](n2ccc(N)nc2=O)[C@H](O)[C@@H]1O	.	.	.	-4	.	.
CN1C/C(=C/c2ccncc2)C(=O)/C(=C/c2ccncc2)C1	-6	-5	-6	7	3711	-4
CC(C)c1[nH]nc2c1C(c1ccc(Br)cc1)NC2=O (stereo unspecified)	.	.	.	0	.	.
CC1CCCN(S(=O)(=O)c2ccc(NC(=O)CN3CCN(C)CC3)cc2)C1 (stereo unspecified)	0	2	-2	8	16136*	1
CCCCOCCCNC(=O)C[C@@H]1C(=O)N(CCc2ccc(Cl)cc2)C2=CCCCC[C@]21C(=O)OC	.	.	.	8	.	.
COc1ccc(/C=C2/SC(=O)N(CC(=O)NCCC(C)C)C2=O)cc1OC	-1	-1	1	-9	4196	2
O=C(Nc1cccc(O)c1)c1ccc(Br)cc1	3	-1	4	-9	21990*	-7
CCOc1ccc(-n2c(SC/C=C/c3ccccc3)nnc2-c2ccco2)cc1	.	.	.	10	.	.
O=C1C(=Cc2ccc(Br)o2)C(=O)c2ccccc21	3	0	34*	.	7134	6
CN1CCN(NC(=O)CN2C(=O)/C(=C/c3c(Cl)cccc3Cl)SC2=S)CC1	1	-1	9	-2	4385	-5
Fc1ccc(COc2ccccc2CNCc2ccncc2)cc1	-1	0	-21	9	2435	-3
C=CCn1c(COc2ccc(F)cc2)nnc1SCC(=O)N1CC(=O)Nc2ccccc21	-4	6	-4	10	21515*	1
Cc1cccc(Cn2c(NCCO)nc3c2c(=O)n(C)c(=O)n3C)c1	1	1	-4	5	6820	-2
O=C(NCCc1ccc2c(c1)OCO2)c1cc(-c2ccccc2)c(N2CCOCC2)s1	.	.	.	6	.	.
Cc1ccc(S(=O)(=O)NCC(=O)N2CCCC2)cc1	?	1	-2	-7	16845*	2
CCOC(=O)c1ccc(NC(=O)CSc2nnc(-c3cccc(C)c3)n2C)cc1	.	.	.	3	.	.
CN(C)S(=O)(=O)c1cccc(NC(=S)Nc2ccc(Cl)cc2Cl)c1	.	4	.	1	.	.
CC(NC(=O)c1ccco1)c1cccc2ccccc12 (stereo unspecified)	1	-6	2	-4	22307*	0
COC(=O)[C@]12C[C@H](CC(=O)NCc3cccc4ccccc34)C(=O)N(CCC3=CCCCC3)C1=C[C@H](C(C)(C)C)O[C@@H]2C	.	.	.	19	.	.
CN(Cc1ccccc1)C(=O)OCc1cn(Cc2cccc(C(F)(F)F)c2)nn1	.	.	.	15	.	.
O=C(Nc1nc2ncccn2c1-c1ccc(F)cc1)C1CC1	.	.	.	-21	.	.
SMILES	BoNT-A LC inh2	3CLpro inhibitor	BoNT-F LC inh	CCHFV vOTU inh	Autofluor counter	Anthrax LF prot
CCn1c(SCC(=O)N/N=C/c2ccc(OC)c(OC)c2)nc2ccccc21	1	-2	-2	2	22575*	0
CCCCCn1c(=NC(C)=O)c(C#N)cc2c(=O)n3ccccc3nc21	2	1	0	-75	23665*	0
CCOc1c(Cl)cc(CNC(C)(C)CC(C)(C)C)cc1OC	4	-1	4	1	21728*	-4
Nc1cc2[nH]c(=O)c3ccccc3c2cc1Br	-1	.	-3	-7	4394	0
CCOc1cc(/C=C2\SC(=S)N(Nc3ccccc3)C2=O)ccc1O	39*	-1	30	8	3712	42*
COc1cc([N+](=O)[O-])cc(CN2CCCCC2)c1O	?	-8	-4	-8	16919*	-4
COCCNC(=O)c1ccc(CS(=O)(=O)c2ccc(C)cc2)o1	-1	-4	-2	-8	22139*	-3
O=c1c2ccccc2sn1-c1ccccc1	70*	-4	0	13	3386	2
C=CC[C@@H](CC(=O)N(CCO)Cc1ccccc1)C(=O)N[C@H](COC(=O)[C@@H](CC=C)Cc1ccc(F)cc1)Cc1c[nH]c2ccccc12	0	.	-9	14	2828	-4
O=C(NCc1cccs1)c1cc(-c2ccccc2)on1	-1	1	-12	-13	6656	-3
Cc1nn(CCc2n[nH]c(=S)n2C)c(C)c1Br	3	-3	8	-3	15320	-3
Cc1oc(-c2ccccc2F)nc1CSCC(=O)NCc1ccc2c(c1)OCO2	4	2	4	-7	20539*	-10
O=C(CNS(=O)(=O)c1ccccc1)OCC(=O)c1ccc(OC(=O)c2ccccc2)cc1	?	0	7	0	21032*	0
CC1CCN(S(=O)(=O)c2cccc(S(=O)(=O)N3CCOCC3)c2)CC1	0	0	-2	6	16191*	-1
CC1CC2(CC(C)(C(=O)CSc3nc4ccccc4s3)OC2=O)C(=O)O1 (stereo unspecified)	-3	-4	-3	-5	23789*	0
Cc1ccc(N2C(=O)C(c3c(C)[nH]n(-c4ccccc4)c3=O)(C(F)(F)F)C3=C2CC(C)(C)CC3=O)cc1 (stereo unspecified)	0	5	-1	-2	2423	4
CC(C)c1cc(C(C)C)c(S(=O)(=O)N2CCCC(C(=O)NCc3cccs3)C2)c(C(C)C)c1 (stereo unspecified)	.	.	.	18	.	.
CCOC(=O)C1CCN(Cc2ccc(Cl)c(Cl)c2)CC1	1	1	1	5	10083	2
O=C(CCNc1ccccc1)c1cccc([N+](=O)[O-])c1	7	-9	4	-5	20571*	-9
CC1CN/C(=C\C(=O)c2ccccc2)C(=O)N1 (stereo unspecified)	-1	-1	7	17	3001	-3
COc1ccccc1NC(=O)N(Cc1ccccc1)C1=NCC(C)S1 (stereo unspecified)	0	4	0	-3	22072*	-2
Cc1cccc(-c2nc(CS(=O)CC(=O)NCCCSC3CCCCC3)c(C)o2)c1 (stereo unspecified)	?	5	-2	21	20646*	-3
Cc1ccc2nc(CN(C)C(=O)[C@H]3O[C@@H](n4cnc(C(N)=O)n4)[C@H](O)[C@@H]3O)[nH]c2c1	.	.	.	16	.	.
CN(C)CCNC(=O)Nc1ccc(Cl)c(Cl)c1	-2	6	-1	-7	24214*	-1
COc1ccc(NC(=O)C2CCN(S(C)(=O)=O)CC2)cc1OC	-3	3	3	-10	3999	-12
O=C(CCc1ccccc1)Nc1ccc(F)cc1F	0	1	7	10	4987	-7
CC(C)n1nnnc1-c1cc(Cl)cc(Cl)c1	2	2	0	14	23056*	-2
